BRCA1 expr act: qHTS Assay to Identify Small Molecule Activators of BRCA1 Expression; MCF7-BRCA1-FFLuc reporter, luminescence, 48 h; response scale: scaled: vehicle 0%, 10 µM genistein 100%; Potency, µM (highest dose often 46.1 µM), inactives show at the highest dose activation, actives largely listed as activators; 1.1% of 380,000 active; AID 624202, 2012; further: potency means the concentration at half of the fitted maximal effect; nearly all actives have a fitted effect of over 80% in size
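Luminescence from a BRCA1-driven firefly luciferase in MCF7 cells was the read-out, taken 15 min after substrate addition following 48 h compound exposure at 37 °C. Data were normalized to a 10 microM genistein control and DMSO vehicle.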
RORg inh: qHTS for inhibitors of ROR gamma transcriptional activity. 5.4% of 310,000 active. Potency, µM (doses to about 53.6 µM), inactives show at the highest dose activity change, negative = inhibition, most hits filed as inhibitors. Drosophila S2 Gal4-RORgamma UAS-luciferase reporter, 20 h. AID 2551, 2010; further: potency means the concentration at half of the fitted maximal effect; on the % scale 0 is the no-effect control and ±100 the full control effect; nearly all actives have a fitted effect of over 60% in size
Target sequence (P51450 whole entry, looked up, the tested form may be a part): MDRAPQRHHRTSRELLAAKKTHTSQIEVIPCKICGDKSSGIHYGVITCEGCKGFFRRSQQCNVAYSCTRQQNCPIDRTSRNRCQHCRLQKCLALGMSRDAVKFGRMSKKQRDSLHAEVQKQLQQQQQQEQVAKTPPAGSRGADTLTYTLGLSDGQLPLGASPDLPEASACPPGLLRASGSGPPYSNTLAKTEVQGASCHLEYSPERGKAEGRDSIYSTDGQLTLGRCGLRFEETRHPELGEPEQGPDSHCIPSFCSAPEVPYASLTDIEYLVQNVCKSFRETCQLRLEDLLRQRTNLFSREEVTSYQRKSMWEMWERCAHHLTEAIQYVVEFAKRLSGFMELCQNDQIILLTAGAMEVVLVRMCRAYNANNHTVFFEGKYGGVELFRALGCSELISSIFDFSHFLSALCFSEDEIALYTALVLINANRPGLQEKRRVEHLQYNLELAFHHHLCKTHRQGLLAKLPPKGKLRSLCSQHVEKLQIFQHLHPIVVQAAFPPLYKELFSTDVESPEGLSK
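Stably transfected Drosophila Schneider cells are the test system, with ROR gamma fused to Gal4 and luciferase under UAS control; luminescence is read after 20 hr of 700 uM copper sulfate induction at ambient temperature.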
p53 reactivation: qHTS assay for re-activators of p53 using a Luc reporter; H1299 p53-A138V BP100-luciferase reporter, luminescence, 24 h; Potency, µM (doses to about 92.2 µM), inactives show at the highest dose activity change, positive = activation, usual class: activators; AID 504706, 2011; 0.063% of 320,000 active; further: potency means the concentration at half of the fitted maximal effect; % of control where 0% means no effect; nearly all actives have a fitted effect of over 45% in size
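p53-null H1299 cells stably carrying temperature-sensitive p53-A138V and a BP100-luciferase reporter were pinned with compounds (4-point, 1:5 series) and held 24 hrs at 37 deg C. Luminescence was read 10 min after detection reagent.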
Giardia killer: Small Molecules that selectively kill Giardia lamblia: qHTS | Giardia lamblia trophozoite viability | activity change, % at 7.66 µM, hits read low | 0.15% of 340,000 active; in the data active means activity change below about -80%; inconclusive means between about -30% and that limit;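 further: parasites exposed to compound for two days anaerobically before the ATP read; on the % scale 0 is the no-effect control and ±100 the full control effect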
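Killing of trophozoites was scored by loss of ATP luminescence after a 48 hrs anaerobic exposure to compounds at 37 deg C, using 100 cells per well.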
Gal4-VP16 FLuc: VP16 counterscreen qHTS for inhibitors of ROR gamma transcriptional activity | Potency, µM (series often up to 53.6 µM), for the others: at the top dose activity, negative = inhibition, actives largely listed as inhibitors | Drosophila S2 Gal4-VP16 UAS-luciferase, luminescence, 20 h | AID 2546, 2010 | 3.5% of 310,000 active;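 further: Gal4-VP16 expression switched on by copper sulfate through the metallothionein promoter; potency means the concentration at half of the fitted maximal effect; on the % scale 0 is the no-effect control and ±100 the full control effect; nearly all actives have a fitted effect of over 50% in size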
ELG1 DNA repair: qHTS screen for small molecules that inhibit ELG1-dependent DNA repair in human embryonic kidney (HEK293T) cells expressing luciferase-tagged ELG1. HEK293T ELG1-luciferase reporter, luminescence, 16 h; DNA damage induced by 5-fluorouridine. Potency, µM (doses to about 46.1 µM), without a hit: at the top dose activity change, negative = inhibition, hits mostly inhibitors. 2.3% of 330,000 active; further: potency means the concentration at half of the fitted maximal effect; on the % scale 0 is the no-effect control and ±100 the full control effect; nearly all actives have a fitted effect of over 55% in size
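DMSO vehicle served as the neutral condition. Each well held 2,000 cells given 5-fluorouridine plus compound; after 16 hr at 37 °C/5% CO2, ONE-Glo was added and luciferase measured 30 min later.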
The depositor's hits bear a star; ? = inconclusive; nt = no result shown; [ ] = dose if it differs, or a comment. This is a sample that favours compounds with a hit; in the whole collection about 7.6% have one here. Unless noted, the call rests on the fitted dose curve; in most records, active means well fitted curve in the direction sought with a large enough effect; inconclusive means small, poorly fitted or top-dose-only effect, or another doubt; inactive means no such curve, though single readings can be large; an effect the other way counts as inactive or inconclusive.

SMILES	BRCA1 expr act	RORg inh	p53 reactivation	Giardia killer	Gal4-VP16 FLuc	ELG1 DNA repair
O=C1/C(=C/c2cccs2)Cc2ccccc21	?	-21%	40µM*	-13	-7%	?
CCOc1cc(/C=N/NC(=O)c2nn(C)cc2Br)ccc1OCc1ccccc1	-22%	38%	2%	-15	-18%	18µM*
CCCCNc1nc2c(c(=O)n(Cc3ccccc3)c(=O)n2C)n1C	-21%	-1%	-4%	30	-9%	?
COc1ccc(C(C)(C)C)cc1NC(=O)C1=CC=CN2CCS(=O)(=O)N=C12	-11%	nt	1%	-2	nt	?
Cc1nc2ccc(-c3nc4cc(N)ccc4o3)cc2[nH]1	-57%	16µM*	-6%	?	?	?
COc1ccc(/C=N/NC(N)=S)cc1OC(=O)c1ccccc1	-29%	13µM*	7%	-8	?	?
COc1ccccc1CN1CC(C(=O)NCCCc2ccc(F)cc2)CCC1=O (configuration not stated)	-20%	?	3%	-26	2%	10µM*
CCCCn1nnnc1C1(C)CCC(=O)N1CCc1ccc(O)cc1 (configuration not stated)	2%	nt	nt	nt	nt	nt
COc1ccc(C(=O)NC(=S)NCc2cccnc2)cc1Cl	-30%	11µM*	-5%	4	?	?
COc1cc(NC(=O)c2cccnc2Sc2ccc(Cl)cc2)cc(OC)c1OC	-38%	?	-15%	21	0%	8.2µM*
CC(=O)C1=C(c2ccccc2)NC(=O)NC1c1ccc(O)c(O)c1 (configuration not stated)	20%	3%	4%	-1	3%	-1%
CC(Sc1nc2ccccc2c(=O)n1C)C(=O)Nc1ccc2c(c1)OCCO2 (configuration not stated)	-17%	nt	1%	17	nt	-22%
COc1ccccc1-c1nc2c3ccccc3nc(=S)n2[nH]1	-46%	0.35µM*	8%	-17	1.3µM*	8%
O=C(NNc1nc2cc3c(cc2s1)OCO3)c1ccccc1	18%	5µM*	?	6	?	?
c1ccc(CCNc2nc(-c3ccncc3)nc3ccccc23)cc1	-38%	?	1%	-7	-11%	15µM*
C/C(CC(=O)Nc1cc(C)ccn1)=N\NC(=O)c1ccccc1C	17%	8.9µM*	6%	-4	?	?
CCCCNC(=S)NNC(=O)c1csc(C)c1C	-2%	?	8%	-11	14µM*	-6%
O=C(CN1C(=O)/C(=C/c2cccc(Cl)c2)SC1=S)NC1C=CS(=O)(=O)C1 (configuration not stated)	-25%	13µM*	0%	13	?	15%
Cc1ccc(-c2csc(N)n2)cc1	10µM*	nt	nt	0	nt	nt
Cc1ccc(NC(=O)c2c(C(F)(F)F)nn(C)c2SCc2ccc(Cl)cc2)cc1C	-70%	0.45µM*	25%	10	-1%	2%
O=C(CCc1ccccc1)Nc1nc2c(F)cc(F)cc2s1	10µM*	3%	15%	-13	?	?
Cn1c(=O)c2c(nc(CN3CCN(C(=O)c4ccco4)CC3)n2CC(=O)C(C)(C)C)n(C)c1=O	-22%	44%	2%	6	-8%	-8%
Cc1c(C(=O)N2CCN(c3ccc([N+](=O)[O-])cc3)CC2)oc2ccccc12	-52%	nt	-6%	-7	nt	11µM*
O=[N+]([O-])c1ccc(/C=N/N/C(=N/c2ccccn2)c2ccccn2)cc1	?	11µM*	12%	-9	-4%	?
Cc1nn(Cc2cccc(C(=O)NN)c2)c(C)c1Cl	-27%	-27%	-2%	-22	-9%	0%
SMILES	BRCA1 expr act	RORg inh	p53 reactivation	Giardia killer	Gal4-VP16 FLuc	ELG1 DNA repair
CCOc1ccc(Nc2cc(C)c3ccccc3n2)cc1	10µM*	-5%	18%	2	-21%	?
CN(C(=O)CCc1nnc(-c2ccc(-c3ccccc3)cc2)o1)C1CCOCC1	-25%	-28%	-11%	-13	-13%	?
CC(CCc1ccccc1)NS(=O)(=O)c1ccccc1F (configuration not stated)	-18%	-9%	2%	6	-2%	-3%
COc1ccc2c(c1)c(C(C)=O)c(C)n2-c1ccc(C(C)=O)cc1	-10%	13%	-4%	-20	-10%	?
CCCN(CCC)C(=O)c1ccc2c(c1)OCO2	8%	36%	-4%	0	-13%	9%
COc1cc2c(cc1OC)-c1cc(OCc3ccccc3Cl)nc(=O)n1CC2	-5%	-1%	-2%	5	-4%	16µM*
CC(=O)N1c2ccc(S(=O)(=O)N3CCCC3C(=O)NCc3ccccc3Cl)cc2CC1C (configuration not stated)	-5%	6.3µM*	nt	3	-5%	-2%
CCOC(=O)N1CCC(NC(=O)CSCc2nc(-c3ccccc3Cl)oc2C)CC1	0%	14%	-2%	-2	-10%	?
COc1cccc(C(=O)NC(=S)Nc2ccccc2N2CCOCC2)c1	-57%	4µM*	-8%	-7	6.3µM*	1%
C=CCn1c(SCCOc2ccccc2)nnc1C(C)NC(=O)c1ccccc1 (configuration not stated)	3%[1.84 µM]	?	3%	4	-1%	-5%
Cc1ccc(N(C)S(=O)(=O)c2cccc(C(=O)Nc3nc4ccccc4[nH]3)c2)cc1	-70%	1.3µM*	20%	-3	1.1µM*	23µM*
COc1ccccc1C(=O)N1CCN(c2nc3cc(C)cc(C)c3cc2C#N)CC1	3%	nt	nt	nt	nt	nt
CCC(NC(=S)NCc1ccccc1)C(=O)O (configuration not stated)	1%	-14%	-3%	-22	10%	0%
Cc1ccccc1OCCC(=O)OCC(=O)Nc1ccc(N2CCOCC2)cc1	-11%	-31%	-10%	-1	7%	11%
CCOc1ccc(-c2nc(CSCC(=O)NC3CCN(Cc4ccccc4)CC3)c(C)o2)cc1	-27%	nt	nt	nt	nt	nt
c1ccc(C2(c3ccccc3)OCC(Cn3cncn3)O2)cc1 (configuration not stated)	10%	15%	5%	-10	1%	-1%
O=c1[nH]c(Cc2cccs2)nc2scc(-c3ccc(Cl)cc3)c12	76%	?	8%	-5	-1%	3%
O=C(CSc1nccc(=O)[nH]1)Nc1ccc(N2CCOCC2)cc1	-19%	?	-1%	-1	0%	-5%

Bioassay records (PubChem BioAssay)
